This note sets out measurements from ChEMBL document CHEMBL1961873, “Compounds: GSK PKIS; Assays: Nanosyn kinase panel” (2012).

A word on the inhibition: it is the relative decrease from the control value, in per cent.

Assay [1] deals with Glycogen synthase kinase-3 beta (Homo sapiens) (UniProt P49841). The conditions noted are these: at 1 µM.
Assay [2] deals with Homeodomain-interacting protein kinase 1 (Homo sapiens) (UniProt Q86Z02). The note with it: at 0.1 µM.
Assay [3] has the same target. The note with it: at 1 µM.
For assay [4], the target named is T1, Homeodomain-interacting protein kinase 4 (Homo sapiens) (UniProt Q8NE63).
T1 sequence (whole entry): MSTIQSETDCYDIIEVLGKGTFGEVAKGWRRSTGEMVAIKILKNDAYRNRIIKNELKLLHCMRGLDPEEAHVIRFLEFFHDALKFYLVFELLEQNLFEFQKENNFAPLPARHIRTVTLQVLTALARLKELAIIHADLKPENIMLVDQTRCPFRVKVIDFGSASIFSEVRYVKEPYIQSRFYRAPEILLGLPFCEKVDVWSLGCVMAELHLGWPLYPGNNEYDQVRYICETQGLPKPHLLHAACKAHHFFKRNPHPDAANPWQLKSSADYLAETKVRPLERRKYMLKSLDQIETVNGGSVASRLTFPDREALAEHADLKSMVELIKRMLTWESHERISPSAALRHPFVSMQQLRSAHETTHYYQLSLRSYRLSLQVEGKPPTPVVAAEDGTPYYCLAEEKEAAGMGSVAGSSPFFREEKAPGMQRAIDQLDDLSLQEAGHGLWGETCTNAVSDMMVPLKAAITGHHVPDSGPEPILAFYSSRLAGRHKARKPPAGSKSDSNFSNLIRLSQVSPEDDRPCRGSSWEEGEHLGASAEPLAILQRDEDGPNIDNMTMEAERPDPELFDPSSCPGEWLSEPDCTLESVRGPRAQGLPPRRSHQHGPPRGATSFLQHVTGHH
The note with it: at 0.1 µM.

Assay [5] addresses T1, Homeodomain-interacting protein kinase 4 (Homo sapiens). The note with it: at 1 µM.
Assay [6] has as its target Mitogen-activated protein kinase 9 (Homo sapiens) (UniProt P45984). The conditions noted are these: at 0.1 µM.
For assay [7] the target is unchanged. The note with it: at 1 µM.
Assay [8] deals with Mitogen-activated protein kinase 1 (Homo sapiens) (UniProt P28482). The note with it: at 0.1 µM.
Chain of Mitogen-activated protein kinase 1 (Homo sapiens) (P28482 whole entry): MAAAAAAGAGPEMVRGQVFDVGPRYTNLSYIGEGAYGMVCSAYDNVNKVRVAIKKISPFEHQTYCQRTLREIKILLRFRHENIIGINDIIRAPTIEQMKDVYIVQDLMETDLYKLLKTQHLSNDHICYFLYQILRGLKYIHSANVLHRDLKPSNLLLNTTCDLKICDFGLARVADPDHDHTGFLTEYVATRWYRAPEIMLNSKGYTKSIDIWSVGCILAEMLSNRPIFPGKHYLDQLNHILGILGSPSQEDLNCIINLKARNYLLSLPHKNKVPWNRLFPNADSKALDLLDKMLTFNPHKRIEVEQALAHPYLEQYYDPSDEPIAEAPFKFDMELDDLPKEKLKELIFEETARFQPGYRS
The target is the same in assay [9]. The note with it: at 1 µM.
Assay [10] concerns the target Mitogen-activated protein kinase 3 (Homo sapiens) (UniProt P27361). The conditions noted are these: at 0.1 µM.
The target is the same in assay [11]. The note with it: at 1 µM.
Assay [12] concerns the target SRSF protein kinase 3 (Homo sapiens) (UniProt Q9UPE1). The note with it: at 0.1 µM.
Assay [13] shares this target. The conditions noted are these: at 1 µM.
The target of assay [14] is Mitogen-activated protein kinase 14 (Homo sapiens) (UniProt Q16539). The note with it: at 0.1 µM.
Chain of Mitogen-activated protein kinase 14 (Homo sapiens) (Q16539 whole entry): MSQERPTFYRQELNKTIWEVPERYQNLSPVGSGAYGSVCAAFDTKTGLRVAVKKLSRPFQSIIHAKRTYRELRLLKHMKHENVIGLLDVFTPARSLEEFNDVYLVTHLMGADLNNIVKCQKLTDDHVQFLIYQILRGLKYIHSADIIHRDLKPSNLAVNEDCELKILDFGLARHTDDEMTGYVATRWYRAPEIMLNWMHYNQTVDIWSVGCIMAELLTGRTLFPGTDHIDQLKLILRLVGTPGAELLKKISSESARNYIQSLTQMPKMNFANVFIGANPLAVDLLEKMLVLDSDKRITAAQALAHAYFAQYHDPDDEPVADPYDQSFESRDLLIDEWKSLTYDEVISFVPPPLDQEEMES
Assay [15] shares this target. The conditions noted are these: at 1 µM.
Assay [16] has as its target Mitogen-activated protein kinase 11 (Homo sapiens) (UniProt Q15759). The conditions noted are these: at 0.1 µM.
The target is the same in assay [17]. The conditions noted are these: at 1 µM.
For assay [18], the target named is T2, Mitogen-activated protein kinase 13 (Homo sapiens) (UniProt O15264).
T2 sequence (whole entry): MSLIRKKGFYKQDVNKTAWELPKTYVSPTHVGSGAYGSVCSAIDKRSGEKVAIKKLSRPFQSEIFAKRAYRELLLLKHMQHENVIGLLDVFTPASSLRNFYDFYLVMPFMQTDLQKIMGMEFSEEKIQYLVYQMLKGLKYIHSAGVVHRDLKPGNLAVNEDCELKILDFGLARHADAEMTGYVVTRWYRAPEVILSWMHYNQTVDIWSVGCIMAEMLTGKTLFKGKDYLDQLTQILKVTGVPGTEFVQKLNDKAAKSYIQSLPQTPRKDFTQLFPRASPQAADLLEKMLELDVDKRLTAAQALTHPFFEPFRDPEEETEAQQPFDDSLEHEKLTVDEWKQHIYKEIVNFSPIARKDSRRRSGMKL
The note with it: at 0.1 µM.

Assay [19] addresses T2, Mitogen-activated protein kinase 13 (Homo sapiens). The conditions noted are these: at 1 µM.
Assay [20] has as its target T3, Mitogen-activated protein kinase 12 (Homo sapiens) (UniProt P53778).
T3 sequence (whole entry): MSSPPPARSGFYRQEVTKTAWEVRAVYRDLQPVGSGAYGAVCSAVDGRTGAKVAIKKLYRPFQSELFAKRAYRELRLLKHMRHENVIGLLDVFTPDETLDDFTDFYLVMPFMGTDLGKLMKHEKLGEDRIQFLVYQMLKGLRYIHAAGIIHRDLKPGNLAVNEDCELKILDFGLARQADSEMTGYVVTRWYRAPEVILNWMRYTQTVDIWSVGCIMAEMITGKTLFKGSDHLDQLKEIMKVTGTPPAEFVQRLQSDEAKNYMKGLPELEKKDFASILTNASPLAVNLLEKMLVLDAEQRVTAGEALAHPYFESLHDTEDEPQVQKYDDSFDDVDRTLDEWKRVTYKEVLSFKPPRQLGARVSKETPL
The conditions noted are these: at 0.1 µM.

Chain of Mitogen-activated protein kinase 3 (Homo sapiens) (P27361 whole entry): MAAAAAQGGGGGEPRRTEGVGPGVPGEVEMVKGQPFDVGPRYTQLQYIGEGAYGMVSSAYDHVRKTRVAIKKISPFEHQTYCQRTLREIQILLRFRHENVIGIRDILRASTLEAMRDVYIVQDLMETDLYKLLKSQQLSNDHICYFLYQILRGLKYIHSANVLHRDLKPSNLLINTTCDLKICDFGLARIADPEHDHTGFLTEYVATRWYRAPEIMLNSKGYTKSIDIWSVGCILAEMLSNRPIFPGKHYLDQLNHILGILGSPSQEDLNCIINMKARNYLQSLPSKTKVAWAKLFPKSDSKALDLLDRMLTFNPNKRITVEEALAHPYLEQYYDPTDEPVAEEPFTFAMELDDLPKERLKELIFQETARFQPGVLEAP
Chain of Homeodomain-interacting protein kinase 1 (Homo sapiens) (Q86Z02 whole entry, looked up): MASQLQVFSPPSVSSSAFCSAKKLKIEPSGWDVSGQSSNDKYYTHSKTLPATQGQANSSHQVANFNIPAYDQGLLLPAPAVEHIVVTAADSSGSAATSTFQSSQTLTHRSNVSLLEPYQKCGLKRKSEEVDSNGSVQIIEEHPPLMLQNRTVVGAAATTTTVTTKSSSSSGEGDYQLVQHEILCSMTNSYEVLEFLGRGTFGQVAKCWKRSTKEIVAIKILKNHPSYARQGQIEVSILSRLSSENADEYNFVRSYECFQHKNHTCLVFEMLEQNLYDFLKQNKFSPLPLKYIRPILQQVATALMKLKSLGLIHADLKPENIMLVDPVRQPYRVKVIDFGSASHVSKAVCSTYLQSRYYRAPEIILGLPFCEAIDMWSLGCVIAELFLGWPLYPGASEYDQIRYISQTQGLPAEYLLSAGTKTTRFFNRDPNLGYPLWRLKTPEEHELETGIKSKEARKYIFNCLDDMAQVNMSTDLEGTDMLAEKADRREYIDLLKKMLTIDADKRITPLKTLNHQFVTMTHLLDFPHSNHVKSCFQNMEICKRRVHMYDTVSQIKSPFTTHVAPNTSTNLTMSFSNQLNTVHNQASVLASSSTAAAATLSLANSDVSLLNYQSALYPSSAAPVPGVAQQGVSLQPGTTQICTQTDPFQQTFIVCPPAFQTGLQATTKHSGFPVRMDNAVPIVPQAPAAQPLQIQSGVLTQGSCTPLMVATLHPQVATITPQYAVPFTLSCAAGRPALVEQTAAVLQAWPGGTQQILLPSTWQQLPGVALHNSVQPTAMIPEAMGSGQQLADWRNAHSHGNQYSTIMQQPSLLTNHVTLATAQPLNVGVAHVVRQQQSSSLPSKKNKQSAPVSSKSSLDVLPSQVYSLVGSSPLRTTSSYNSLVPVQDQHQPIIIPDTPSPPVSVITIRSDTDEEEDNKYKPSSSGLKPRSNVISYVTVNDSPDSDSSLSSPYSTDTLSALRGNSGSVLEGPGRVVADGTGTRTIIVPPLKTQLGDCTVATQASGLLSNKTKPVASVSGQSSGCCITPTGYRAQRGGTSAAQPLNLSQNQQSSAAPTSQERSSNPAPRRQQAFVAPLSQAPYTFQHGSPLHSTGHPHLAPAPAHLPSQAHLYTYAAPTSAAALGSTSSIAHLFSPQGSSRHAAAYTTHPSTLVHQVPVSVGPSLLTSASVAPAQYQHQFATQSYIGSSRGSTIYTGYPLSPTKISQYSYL
Chain of Mitogen-activated protein kinase 9 (Homo sapiens) (P45984 whole entry, looked up): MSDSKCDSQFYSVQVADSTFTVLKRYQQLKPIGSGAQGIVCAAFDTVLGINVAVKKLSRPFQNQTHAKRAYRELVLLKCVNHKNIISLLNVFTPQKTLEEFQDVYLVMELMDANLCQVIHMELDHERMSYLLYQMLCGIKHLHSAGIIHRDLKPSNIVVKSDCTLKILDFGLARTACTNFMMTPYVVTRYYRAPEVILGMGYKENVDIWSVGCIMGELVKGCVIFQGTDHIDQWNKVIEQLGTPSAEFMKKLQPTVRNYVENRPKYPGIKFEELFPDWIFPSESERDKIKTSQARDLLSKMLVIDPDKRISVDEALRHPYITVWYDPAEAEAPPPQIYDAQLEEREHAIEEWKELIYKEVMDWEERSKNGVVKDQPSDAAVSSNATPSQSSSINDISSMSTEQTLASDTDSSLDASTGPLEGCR
Chain of Mitogen-activated protein kinase 11 (Homo sapiens) (Q15759 whole entry): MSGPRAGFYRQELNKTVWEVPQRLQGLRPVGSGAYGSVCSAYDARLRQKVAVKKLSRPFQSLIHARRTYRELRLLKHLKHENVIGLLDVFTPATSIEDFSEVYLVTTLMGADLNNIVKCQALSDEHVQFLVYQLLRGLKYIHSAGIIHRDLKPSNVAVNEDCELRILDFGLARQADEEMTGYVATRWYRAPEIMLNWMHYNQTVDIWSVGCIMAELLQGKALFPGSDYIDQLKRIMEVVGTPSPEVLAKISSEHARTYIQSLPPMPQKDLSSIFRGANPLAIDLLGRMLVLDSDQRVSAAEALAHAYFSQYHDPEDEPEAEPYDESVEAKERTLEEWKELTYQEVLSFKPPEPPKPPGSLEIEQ
Chain of Glycogen synthase kinase-3 beta (Homo sapiens) (P49841 whole entry, looked up): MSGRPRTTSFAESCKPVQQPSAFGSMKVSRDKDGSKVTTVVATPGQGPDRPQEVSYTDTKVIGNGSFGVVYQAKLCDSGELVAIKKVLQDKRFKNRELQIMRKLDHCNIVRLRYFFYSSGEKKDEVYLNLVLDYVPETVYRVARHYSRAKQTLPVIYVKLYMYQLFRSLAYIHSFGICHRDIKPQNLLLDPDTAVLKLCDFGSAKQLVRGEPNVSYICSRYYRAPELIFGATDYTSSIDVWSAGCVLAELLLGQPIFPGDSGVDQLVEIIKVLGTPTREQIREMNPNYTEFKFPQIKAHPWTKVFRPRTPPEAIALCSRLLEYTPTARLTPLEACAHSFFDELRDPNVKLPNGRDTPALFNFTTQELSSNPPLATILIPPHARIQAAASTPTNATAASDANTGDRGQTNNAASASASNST
Chain of SRSF protein kinase 3 (Homo sapiens) (Q9UPE1 whole entry): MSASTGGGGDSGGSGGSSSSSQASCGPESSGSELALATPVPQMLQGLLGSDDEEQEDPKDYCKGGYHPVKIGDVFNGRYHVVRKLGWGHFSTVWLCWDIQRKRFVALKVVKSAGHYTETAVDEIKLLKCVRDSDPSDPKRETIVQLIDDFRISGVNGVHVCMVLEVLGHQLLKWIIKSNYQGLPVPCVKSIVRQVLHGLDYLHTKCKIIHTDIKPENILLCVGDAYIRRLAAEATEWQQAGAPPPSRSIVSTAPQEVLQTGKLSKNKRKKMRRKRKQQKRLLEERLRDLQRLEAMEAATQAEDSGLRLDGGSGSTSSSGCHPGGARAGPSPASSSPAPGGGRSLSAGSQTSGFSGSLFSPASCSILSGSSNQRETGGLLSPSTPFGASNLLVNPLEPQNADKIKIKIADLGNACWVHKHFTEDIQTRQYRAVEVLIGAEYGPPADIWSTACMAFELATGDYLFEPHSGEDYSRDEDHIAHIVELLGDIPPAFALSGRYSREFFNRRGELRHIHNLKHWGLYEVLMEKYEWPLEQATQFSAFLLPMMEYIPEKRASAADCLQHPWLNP

Take `Fc1ccc(-c2c(-c3ccncc3)nc3n2CCS3)cc1`: the inhibition was 3.12% in [1]; -3.99% in assay [2]; 4.73% in assay [3]; -1.11% in assay [4]; 5.51% in assay [5]; 2.29% in [6]. Further, the inhibition was 4.26% in assay [7]; 2.87% in assay [8]; 3.3% in [9]; 2.96% in assay [10]; 2.25% in assay [11]; -1.16% in assay [12]. In addition, the inhibition in assay [13] turned out to be 1.49%; in assay [14] it was 1.13%; in assay [15], 10.9%; in [16], 1.9%; in [17] it was 0.65%; in assay [18] it was 3.54%. Also, the inhibition in assay [19] was found to be 2.65%; in [20], 3.9%.

Consider `FC(F)(F)c1cccc(Nc2nccc(-c3cnn4nc(-c5ccccc5)ccc34)n2)c1`, for which the inhibition in assay [2] was 7.68%; in assay [3], 51.8%; in [4] it was 6.64%; in assay [5] it was 35.8%; in assay [6], -0.53%; in assay [7], -1.92%. The inhibition in [8] was 4.13%; in assay [9] it was 3.46%; in assay [10] it was 0.87%; in assay [11] it was 3%; in [12], -2.14%; in assay [13] it was 1.08%. For the same compound, the inhibition turned out to be 3.54% in assay [14]; 1.79% in [15]; 3.08% in assay [16]; 3.39% in assay [17]; 1.85% in assay [18]; 0.28% in [19]. The inhibition in [20] worked out at 1.53%.

As to `COc1cccc(/C=N/Nc2ncnc3c2cnn3-c2cccc(OC)c2)c1`, the inhibition in assay [1] was 51.1%; in [2], -1.82%; in [3], 2.63%; in assay [4], 0.49%; in [5], 4.13%; in assay [6] it was 3.29%. The inhibition is 5.5% in assay [7]; 5.68% in assay [8]; 3.77% in assay [10]; 2.47% in assay [11]; -1.31% in assay [12]; -0.75% in assay [13]. For the same compound, the inhibition stood at 5.18% in assay [14]; 5.34% in assay [15]; 2.68% in assay [16]; 2.6% in [17]; 4% in [18]; 4.61% in [19]. The inhibition in assay [20] worked out at 3.43%.

Consider `NC(=O)c1ccc(Oc2nccc(-c3c(-c4ccc(F)cc4)ncn3C3CCNCC3)n2)cc1`, for which the inhibition in [1] was 3.17%; in assay [2], 0.03%; in assay [3], 2.53%; in [4], 0.33%; in [5], 0.25%; in assay [8] it was 5.21%. Moreover, the inhibition in [9] is 6.64%; in assay [10] it was 3.78%; in assay [11] it was 5.38%; in assay [12], 1.1%; in assay [13] it was -0.11%.

`COc1cc2ncn(-c3cc(OCCc4ccccc4)c(C(N)=O)s3)c2cc1OC`: the inhibition in assay [1] is 0.1%; in assay [2], -0.4%; in assay [3] it was 3.92%; in assay [4] it was 2.74%; in [5], 19.1%; in assay [6], 4.17%. The inhibition was 3.52% in [7]; 1.47% in assay [8]; 3.64% in assay [9]; 0.38% in [10]; 0.82% in assay [11]; -1.68% in assay [12]. Further, the inhibition in assay [13] worked out at 0.18%; in [14], 4.09%; in [15], 13.1%; in assay [16], 3.65%; in [17] it was 2.87%; in [18], 4.25%. The inhibition in assay [19] was 1.8%; in [20] it was -0.53%.

On to `Cc1ccc(C(=O)NC2CCC2)cc1-c1ccc(C(=O)NCC2CC2)cc1`, for which the inhibition in assay [1] was 3.43%; in assay [2], -0.93%; in assay [3], 2.06%; in assay [4] it was -0.06%; in [5], 1.07%; in assay [6] it was 2.74%. Also, the inhibition in assay [7] was 3.35%; in assay [8], 0.32%; in assay [9], 3.11%; in assay [10] it was 2.05%; in assay [11] it was 2.32%; in assay [12], -2.8%. The inhibition in assay [13] was -1.15%; in assay [16], 10.7%; in assay [17] it was 48.2%; in assay [18], 1.41%; in assay [19], 2.78%; in assay [20] it was 3.67%.

`O=C(Nc1n[nH]c2nc(-c3ccc(O)cc3)c(Br)cc12)C1CC1`: the inhibition was found to be 14.7% in assay [2]; 58% in assay [3]; 2.65% in assay [4]; 10.4% in assay [5]; 12.2% in assay [6]; 19.4% in assay [7]. Also, the inhibition was 5.75% in assay [8]; 10.1% in assay [9]; 5.33% in [10]; 5.57% in assay [11]; -1.04% in [12]; 7.81% in assay [13]. In addition, the inhibition is 6.42% in [14]; 16% in assay [15]; 11.1% in assay [16]; 38.8% in [17]; 8.19% in [18]; 32.6% in assay [19]. The inhibition in assay [20] is 1.76%.

Turning to `O=C1NC(=O)C(c2cccc(Cl)c2)=C1Nc1ccc(Cl)c(C(=O)O)c1`, the inhibition in [2] was found to be 2.03%; in assay [3] it was 1.77%; in assay [4], 1.36%; in assay [5] it was 0.39%; in assay [6], 1.14%; in assay [7] it was 3.47%. For the same compound, the inhibition in assay [8] was 11%; in [9], 5.36%; in assay [10] it was 5.36%; in [11], 3.9%; in assay [12] it was -2.79%; in assay [13], 0.44%. Further, the inhibition in assay [14] is 1.44%; in assay [15] it was 4.72%; in assay [16], 3.66%; in assay [17], 4.6%; in assay [18], 1.21%; in assay [19], 0.67%. Further, the inhibition in [20] came out at 5.9%.
